From PubChem BioAssay AID2685 (National Center for Advancing Translational Sciences (NCATS), 2010) come the findings set out here.

Several values for one entry are separate records, joined by “and”; a condition that tells them apart may be missing. Identical values can stand only once. Out of some 320,000 compounds screened, about 2,100 (0.66%) were called active. Inconclusive results (about 53%) are left out. Calls follow the shape of the dose curve; as a rule, active = well fitted inhibition curve with a large enough effect in the signal ratio, with a control signal flat (not every such curve was filed as active); inconclusive = small, poorly fitted or top-dose-only effect, or effect the other way, or a change in a side signal; inactive = flat fitted curve, though single readings scatter; the % refers to the signal ratio. What follows is part of a selection rich in actives, with near analogues and random picks from the rest.
Potency is read from the fitted curve at half-maximal effect.

The assay can be described thus: qHTS Assay for Lipid Storage Modulators in Drosophila S3 Cells.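 As to cell number change: cells counted by Cell Tracker Red CMTPX staining in the red channel.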 As to lipid storage change, negative = inhibition: % is scaled to controls: 0 for no effect and ±100 for the full control effect. Conditions: BODIPY lipid droplet fluorescence, 18-24 h, cells fed with added oleic acid; cell number change: measured here: cell count max response; series mostly up to 46.1 µM; lipid storage change, negative = inhibition: at the top concentration. The essentials:
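Drosophila S3 cells got compounds at several concentrations plus oleic acid (400 uM solution). Laser-scanning cytometry with 488 nm excitation read lipid droplets at 500-530 nm and cells at 575-640 nm. Percent activity was relative to 20 uM Triacsin C.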
For orientation: qHTS replaces the single test concentration by a dilution series.
As to `Cn1c(=O)c2c(nc(NCCCO)n2Cc2cccc(Br)c2)n(C)c1=O`, the call was inactive.

In the case of `Cc1ccc(-c2nn(CC(=O)O)c(=O)c3ccccc23)cc1`, the “lipid storage change, negative = inhibition” value is 4.71% (inactive) and the cell number change was -4.34%.

Turning to `O=C1CCCc2c1cc(C(=O)NCc1ccco1)c(=O)n2-c1ccccc1`, the outcome was inactive and the cell number change came out at 1.19%.

`O=C(O)c1ccc(OCCn2ccnc2)cc1`: the “lipid storage change, negative = inhibition” value is -12.6% (inactive) and the cell number change came out at 11.3%.

In the case of `COc1ccc(/C=C2\SC(=O)N(CCNC(=O)C3CC4C=CC3C4)C2=O)cc1` (stereo not given), the outcome was inactive.

With `CC(=Nc1ccccc1O)c1sc2ccccc2c1O`, the Potency is 25.9 µM (active) and the cell number change was -13.3%.

For `Fc1ccc(CNn2cnnc2SCc2ccc(F)cc2)cc1`, the “lipid storage change, negative = inhibition” value was 5.62% (inactive) and the cell number change was 9.34%.

Turning to `Cc1ccc2nc(-c3ccc4c(c3)NC(=O)CO4)cn2c1`, the “lipid storage change, negative = inhibition” value is 2.78% (inactive) and the cell number change was 4.69%.

As to `COc1cc([N+](=O)[O-])ccc1N/C=C/C(=O)c1cccs1`, the Potency was 11.6 µM (active) and the cell number change was -11.2%.

Consider `O=C(CN1C(=O)NC2(CCCC2)C1=O)OCCOc1ccc(Cl)cc1Cl`, for which the outcome was inactive.

Turning to `COc1cc(C(=O)Nc2ccc3c(c2)C(=O)N(CCC(=O)O)C3=O)cc(OC)c1OC`, the “lipid storage change, negative = inhibition” value is 3.95% (inactive) and the cell number change amounted to 1.68%.

`COc1ccc(C(=O)N2CCCCC2)cc1S(=O)(=O)Nc1cccc(C(=O)O)c1`: the “lipid storage change, negative = inhibition” value was -7.55% (inactive) and the cell number change was 0.28%.

Turning to `COc1ccc(NC(=S)Nc2ccccc2)cc1`, the Potency result was “inactive”; the cell number change was 1.43% and -1.32%.

Turning to `Cc1ccc(C(=O)Nc2cccc(C(=O)O)c2)cc1`, the “lipid storage change, negative = inhibition” value is -0.691% (inactive) and the cell number change was determined as -13.9%.

Turning to `Cc1ccc(Cn2nnc3c(=O)[nH]c(C4CCN(S(=O)(=O)c5ccccc5)CC4)nc32)cc1`, the outcome was inactive.

Consider `CC(C)(C)OC(=O)Cn1c(=O)cnc2ccccc21`, for which the “lipid storage change, negative = inhibition” value is -0.847% (inactive) and the cell number change was 6.02%.

In the case of `Cc1c(CN2CCCC(C(=O)c3cccc(OC(C)C)c3)C2)c(=O)n(-c2ccccc2)n1C` (stereo not given), the “lipid storage change, negative = inhibition” value was 5.83% (inactive) and the cell number change was 1.94%.

Take `Cc1nn(CCCC(=O)NCc2ccco2)c(=O)c2nn(-c3ccccc3)c(C)c12`: the “lipid storage change, negative = inhibition” value is 15.5% (inactive).

As for `CCCOC(=O)CCCC[C@H]1SC[C@@H](NC(=O)OC)[C@H]1NC(=O)OC`, the “lipid storage change, negative = inhibition” value was 3.15% (inactive) and the cell number change was found to be 5.48%.

For the compound `CCn1c(CCNC(=O)c2ccc(C)cc2)n[nH]c1=S`, the “lipid storage change, negative = inhibition” value is 18% (inactive) and the cell number change was 22.9%.

With `Cc1ccc2c(c1)S/C(=C\c1cccc[n+]1C)N2CCO`, the “lipid storage change, negative = inhibition” value was -8.13% (inactive) and the cell number change is -6.57%.

For the compound `COc1ccc(C(=O)NCC(=O)O)cc1`, the Potency was 16.4 µM (active) and the cell number change was -3.91%.

Consider `O=C(Nc1ccccn1)c1ccc(Cl)c(S(=O)(=O)N2CCOCC2)c1`, for which the compound was classed as inactive and the cell number change was found to be 13.7%.

As to `CCCn1cc(S(=O)(=O)c2ccc(OC)cc2)c(=O)c2cc(OCC)ccc21`, the “lipid storage change, negative = inhibition” value was -20.7% (inactive).

For the compound `COc1ccc(CNC(=O)c2cc(=O)c3cc(C)c(C)cc3o2)cc1`, the “lipid storage change, negative = inhibition” value is 25% (inactive) and the cell number change was 22.5%.

In the case of `COc1cc(C(=O)OCC(=O)Nc2cccc(S(=O)(=O)N3CCOCC3)c2)ccc1OCC(C)C`, the “lipid storage change, negative = inhibition” value was 15% (inactive) and the cell number change is 0.792%.

As for `Clc1ccc(-n2ncc3c(NCc4cccnc4)ncnc32)cc1Cl`, the Potency is 13 µM (active) and the cell number change is -22.6%.

As to `Cc1ccc2nc3c(c(Nc4ccccc4)c2c1)CCC3`, the “lipid storage change, negative = inhibition” value is 3.77% (inactive).

With `COc1ccccc1Nc1nn2c(=O)c3ccc(C(=O)NCc4cccnc4)cc3nc2s1`, the “lipid storage change, negative = inhibition” value is 14.8% (inactive) and the cell number change amounted to -12.9%.

Consider `COc1ccc(N2CCN(C(c3ccc4ncccc4c3)c3nnnn3C(C)C)CC2)cc1` (stereo not given), for which the “lipid storage change, negative = inhibition” value is -0.518% (inactive) and the cell number change stood at 3.49%.

Regarding `COC(=O)c1ccc(Cl)c(NC(=O)CN(c2ccccc2)S(=O)(=O)c2ccc(OC)cc2)c1`, the “lipid storage change, negative = inhibition” value is -4.68% (inactive) and the cell number change was found to be -1.49%.

For the compound `COCCn1c(SCC(=O)Nc2cc(C)on2)nc2c(c1=O)SC(C)C2` (stereo not given), the “lipid storage change, negative = inhibition” value was 15.1% (inactive) and the cell number change is 9.04%.

Turning to `Clc1ccc(-c2nnc(N3CCOCC3)o2)cc1`, the “lipid storage change, negative = inhibition” value is 4.05% (inactive) and the cell number change is 3.72%.

With `COc1ccc(Cl)cc1NC(=O)C(C)OC(=O)C1=NNC(=O)CC1` (stereo not given), the “lipid storage change, negative = inhibition” value is 13.5% (inactive) and the cell number change was -0.986%.

On to `CC1(C)CC2CC(C)(CN2C(=O)c2cccs2)C1` (stereo not given), for which the “lipid storage change, negative = inhibition” value was -0.663% (inactive) and the cell number change was -7.87%.

In the case of `COc1cccc(C2CC(C(F)(F)F)n3ncc(C(=O)O)c3N2)c1` (stereo not given), the “lipid storage change, negative = inhibition” value is 7.32% (inactive) and the cell number change is -3.05%.

As to `CCC(C)[C@H](NC(=O)NCc1ccccc1Cl)C(=O)OC` (stereo not given in full), the “lipid storage change, negative = inhibition” value was 7% (inactive) and the cell number change was -19%.

Turning to `CC(=O)N1N=C(c2cccc(NS(=O)(=O)c3ccc(C)cc3)c2)CC1c1ccco1` (stereo not given), the compound was classed as inactive and the cell number change was -6.11%.

Turning to `O=C(CCN1c2ccccc2Sc2ccccc21)Oc1ccccc1`, the “lipid storage change, negative = inhibition” value is 1.68% (inactive) and the cell number change is -0.775%.

As to `COC(=O)C1(C(C[N+](=O)[O-])c2ccco2)C(=O)NCC1c1ccccc1` (stereo not given), the compound was classed as inactive.

In the case of `COc1ccc(N2C(=O)Cc3ccccc3C2=O)cc1`, the “lipid storage change, negative = inhibition” value was 7.06% (inactive) and the cell number change is 10.9%.

In the case of `CCN(CC)C(c1ccc(F)cc1)c1nnnn1CC1CCCO1` (stereo not given), the Potency is 18.4 µM (active) and the cell number change is 4.03%.

In the case of `CCC(Sc1nc(N)cc(N)n1)C(=O)O` (stereo not given), the Potency was 20.6 µM (active) and the cell number change is -9.76%.

Regarding `CC(Oc1cc2oc(=O)c3c(c2cc1Cl)CCC3)C(=O)N1C[C@H]2C[C@@H](C1)c1cccc(=O)n1C2` (stereo not given in full), the “lipid storage change, negative = inhibition” value was -5.06% (inactive) and the cell number change was 18.9%.

Take `CCn1c(C)c(C)c2cc(C(=O)NCCN3CCOCC3)ccc21`: the “lipid storage change, negative = inhibition” value was 26.7% (inactive) and the cell number change came out at -16.2%.

For `CCN(CC)CCNC(=O)c1ccc(NC(=O)c2ccc(F)cc2F)cc1`, the “lipid storage change, negative = inhibition” value was 0.115% (inactive) and the cell number change is 0.662%.

Take `COc1ccc(OC)c(CN2CCN(CCCc3ccccc3)C(CCO)C2)c1` (stereo not given): the “lipid storage change, negative = inhibition” value was 0.843% (inactive) and the cell number change is 25.4%.

Take `CCOC(=O)Cc1csc(SCC(=O)NC(C)C23CC4CC(CC(C4)C2)C3)n1` (stereo not given): the Potency was 1.64 µM (active) and the cell number change is 5.41%.

`Cc1ccccc1S(=O)(=O)Cc1ccc(C(=O)NC2CCC(C)CC2)o1` (stereo not given): the Potency is 18.4 µM (active) and the cell number change is -18.5%.
